DT40 TDP1 no CPT = qHTS for Inhibitors of human tyrosyl-DNA phosphodiesterase 1 (TDP1): qHTS in cells in absence of CPT; DT40 Tdp1-/- hTDP1 cells, no CPT, ATP luminescence, 48 h; Potency, µM (top dose mostly 46.2 µM), usual class: inhibitors; 420,000 tested, 15% active; AID 686978, 2013; also: nearly all actives have a fitted effect of over 55% in size
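Luminescent ATP content (CellTiter-Glo) served as the growth readout. Knockout chicken DT40 cells expressing human TDP1 were exposed to compounds without camptothecin for a minimum 48 hr at 37 °C.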
HT1080-NT tox = kills 2HG-producing HT-1080-NT fibrosarcoma cells. 360,000 tested, 1.6% active. Potency, µM (series often up to 46.1 µM), usual class: cytotoxic. HT-1080-NT fibrosarcoma viability, CellTiter-Glo ATP luminescence, 48 h;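 also: NT is the 2HG producing partner of a matched IDH1 knockdown line; nearly all actives have a fitted effect of over 55% in size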
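750 cells/well, RPMI + 5% FBS; 2 h settle, compound pin-transfer, 48 h at 37 degrees C. CellTiter-Glo 10 min RT, luminescence. Normalized to DMSO and media-only wells.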
ELG1 DNA repair = inhibitors of ELG1-dependent DNA repair in HEK293T cells. HEK293T ELG1-luciferase reporter, luminescence, 16 h; DNA damage induced by 5-fluorouridine. Potency, µM (series often up to 46.1 µM), usual class: inhibitors. 330,000 tested, 2.3% active. AID 504467; also: nearly all actives have a fitted effect of over 55% in size
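Luminescence from the luciferase reporter, measured 30 min after ONE-Glo reagent at room temperature, was the read-out. Beforehand, 2,000 cells per well were exposed for 16 hr at 37 °C to 5-fluorouridine together with compound or vehicle.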
IL1B secr inh = inhibitors of inflammasome signaling (IL-1 beta secretion); THP-1 LPS/ATP IL-1B secretion, AlphaLISA, 16 h; active compounds read low; activity change, % at 57.5 µM; 360,000 tested, 4.7% active; in the data active = activity change below about -50%; inconclusive = mostly about -30% to -49%
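THP-1 cells pretreated 1 hr with compounds (up to 57.5 uM final), then stimulated with LPS (250 ng/mL final) plus ATP (1.25 mM final); secreted IL-1B measured by AlphaLISA after 16 hr, decreased signal indicating inhibition.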
DT40 TDP1 CPT = growth inhibition of DT40 Tdp1-/-;hTDP1 cells with camptothecin (screen for TDP1 inhibitors); chicken DT40 Tdp1-/-;hTDP1 cells + 20 nM CPT, ATP luminescence, 48 h; Potency, µM (top dose mostly 46.2 µM), most hits filed as inhibitors; 420,000 tested, 12% active; also: nearly all actives have a fitted effect of over 55% in size
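Chicken DT40 Tdp1-/- cells stably complemented with human TDP1 were seeded at 400 cells/well in medium containing 20 nM camptothecin, exposed to pin-transferred compounds, and grown at 37 °C for at least 48 hr. Viability was read as ATP luminescence.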
HT1080 IDH1KD tx = HT-1080 IDH1 knockdown cell toxicity (counter line) | HT-1080 IDH1 knockdown viability, ATP luminescence, 48 h | Potency, µM (doses to about 46.1 µM), hits mostly cytotoxic | 360,000 tested, 2% active | AID 686971
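After a 2 h attachment period, IDH1KD HT-1080 cells took pin-transferred compound for 48 h at 37 °C; ATP-based luminescence after 10 min room-temperature reagent incubation reported viability.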
Hits are given with their value; . = inactive; ? = inconclusive; / = no result shown. Rows were chosen to be rich in hits. Some 19% of all compounds tested hit in one or more screens of this group. Unless noted, calls follow the shape of the dose curve; as a rule, active = well fitted curve in the direction sought with a large enough effect; inconclusive = small, poorly fitted or top-dose-only effect, or another doubt; inactive = no such curve, though single readings can be large; an effect the other way counts as inactive or inconclusive.

SMILES	DT40 TDP1 no CPT	HT1080-NT tox	ELG1 DNA repair	IL1B secr inh	DT40 TDP1 CPT	HT1080 IDH1KD tx
COc1ccc(CC(=O)Nc2ccc(-c3noc(-c4ccc(Cl)cc4)n3)cc2)cc1	?	.	?	.	5.2µM	.
Cc1ccc(NC(=O)CSCC(=O)N(C)CC(=O)Nc2c(C)cccc2C)cc1	.	.	/	.	.	.
Cc1onc(-c2c(F)cccc2Cl)c1C(=O)N1CCCC1	.	.	.	.	.	.
Cc1ccc(Nc2nc(NCc3ccccc3)nc3ccsc23)c(C)c1	6.51µM	?	/	?	23.1µM	?
CCOc1ccc(C(=O)Nc2ccc(Cc3ccncc3)cc2)cc1Br	.	.	?	-89	.	?
CCN(CC)Cc1cc(O)c(CN(CC)CC)cc1O	4.1µM	.	.	.	6.5µM	.
CCOc1ccc(CCNC(=O)c2ccc(CS(=O)Cc3cccc(Cl)c3)o2)cc1 (stereo not given)	15µM	.	.	?	?	.
O=C(NCC(=O)N1CCCC1)NN=Cc1ccccc1O	?	.	/	.	?	.
O=C(N/N=C/c1cccnc1)c1ccc2ccccc2c1O	.	.	?	.	.	.
CC1CCN(C(=O)Cn2cc(C(=O)C3CC3)c3ccccc32)CC1	.	.	.	.	.	.
COCCN1C(=O)N(c2cccc(OC)c2)C(=O)C1CC(=O)Nc1ccccc1 (stereo not given)	.	/	/	/	.	/
C=CCn1cc(C(=O)NCC2CCCO2)c(=O)c2cc(S(=O)(=O)N3CCCCCC3)ccc21 (stereo not given)	?	.	10.3µM	?	?	.
CCN(C(=O)C1CCC(CNS(=O)(=O)c2cccc3nsnc23)CC1)c1ccc(C)c(C)c1 (stereo not given)	26µM	/	/	/	?	/
COC(=O)C1=C(C)N(Cc2ccc(OC)cc2)C(=O)/C1=C\c1ccco1	16µM	.	18µM	.	26µM	.
CN[C@H]1C[C@H]2c3[nH]c4ccc(-c5ccc(OC)cc5)cc4c3CCN2C(=O)[C@H]1[C@H](C)O	3.3µM	8.2µM	/	?	2.6µM	13µM
CC(=O)c1cnc(Nc2cccc(C)c2)s1	.	.	?	.	.	.
Cc1ccc(OCC(=O)N(Cc2ccccc2)c2ccccn2)cc1	.	.	.	.	.	.
CCS(=O)(=O)N1CCC(C(=O)Nc2cccc(F)c2)CC1	.	.	.	.	.	.
N=c1ccn(Cc2ccc(F)cc2)cc1	10µM	?	?	.	?	.
CCn1c(=O)c2sccc2n(Cc2ccc(C)cc2)c1=O	.	.	.	.	.	.
COc1ccc(CCNC(=O)COC(=O)c2ccc(F)c(S(=O)(=O)N3CCOCC3)c2)cc1	.	.	.	.	.	.
O=C(c1cnn(-c2ccccc2)c1)c1cc(F)ccc1O	.	.	?	.	.	.
CSc1ccc(CCNC(=O)c2sc3ncccc3c2-n2cccc2)cc1	26µM	/	/	/	16µM	/
COc1cc(/C=C(/C#N)C(=O)Nc2ccc(Cl)cc2)ccc1Oc1nc(Cl)ncc1F	.	.	.	.	9.2µM	.
O=C(NCC(=O)N1CCN(C(c2ccccc2)c2ccccc2)CC1)c1ccccc1Br	21µM	.	/	.	?	.
COc1ccc(C2=CCCCCC2)c(OC)c1OC	?	.	/	.	?	.
CCOC(=O)c1ccc(N2C(=O)CC(N3CCCC(C)C3)C2=O)cc1 (stereo not given)	?	.	.	.	12.6µM	.
CCn1cc(C(=O)NN)c(=O)c2cc(F)c(N3CCN(C)CC3)cc21	.	.	.	.	.	.
Cc1cccc(C)c1NC(=O)C(c1ccccc1)N1CCN(C/C=C/c2ccccc2)CC1 (stereo not given)	?	.	/	.	18.4µM	.

Screens (PubChem BioAssay)
